{"source": "the supplement of paper PMC9262897", "about": "“Low-cost anti-mycobacterial drug discovery using engineered E. coli” (Nature Communications, 2022)", "note": "Counter-ions that a name gives are not always drawn. ± gives the standard deviation of the averaged measurements."}
{"tested_on": "E. coli TESEC Mtb DapB", "experiment": "growth (OD600 after 10 h); higher = more growth (less inhibition)", "conditions": "arabinose induction (level): High; compound 0.1 mM; raw OD600 reference: median of DMSO wells […], cell-free background 0.041", "experimental": "(§1)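 TESEC E. coli strains in which the native enzyme is deleted and replaced by arabinose-inducible Mtb Asd, DapB, CysH or TrpD, each grown in its selective medium. Strains were screened against the Prestwick library at 0.1 mM and 1% DMSO in 384-well format at low and high arabinose induction. Growth is read as OD600 after 10 h in triplicate.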"}
{"smiles": "Cc1ccnc2c1NC(=O)c1cccnc1N2C1CC1", "note": "[Nevirapine]", "growth": "0.209 ± 0.012"}
{"smiles": "Cc1ccc(S(=O)(=O)NC(=O)NN2CC3CCCC3C2)cc1", "note": "(stereo not given) [Gliclazide]", "growth": "0.212 ± 0.011"}
{"smiles": "CC(C)[C@H](N)C(=O)OCCOCn1cnc2c(=O)nc(N)[nH]c21", "note": "[Valacyclovir hydrochloride]", "growth": "0.179 ± 0.011"}
{"smiles": "CC(=O)OCC(=O)[C@@]1(O)CC[C@H]2[C@@H]3CCC4=CC(=O)CC[C@]4(C)[C@@]3(F)[C@@H](O)C[C@@]21C", "note": "[Fludrocortisone acetate]", "growth": "0.188 ± 0.014"}
{"smiles": "CCOc1cc(CC(=O)N[C@@H](CC(C)C)c2ccccc2N2CCCCC2)ccc1C(=O)O", "note": "[Repaglinide]", "growth": "0.168 ± 0.014"}
{"smiles": "COc1cc2nc(N3CCN(C(=O)C4CCCO4)CC3)nc(N)c2cc1OC", "note": "(stereo not given) [Terazosin hydrochloride]", "growth": "0.222 ± 0.02"}
{"smiles": "CC[C@H]1OC(=O)[C@H](C)[C@@H](O[C@H]2C[C@@](C)(OC)[C@@H](O)[C@H](C)O2)[C@H](C)[C@@H](O[C@@H]2O[C@H](C)C[C@H](N(C)C)[C@H]2O)[C@](C)(O)C[C@@H](C)[C@@H]2N[C@@H](COCCOC)O[C@H]([C@H]2C)[C@]1(C)O", "note": "[Dirithromycin]", "growth": "0.0519 ± 0.0012"}
{"smiles": "CC[N+](C)(CC)CCC[n+]1c(-c2ccccc2)c2cc(N)ccc2c2ccc(N)cc21", "note": "[Propidium iodide]", "growth": "0.137 ± 0.027"}
{"smiles": "CCc1nn(CCCN2CCN(c3cccc(Cl)c3)CC2)c(=O)n1CCOc1ccccc1", "note": "[Nefazodone HCl]", "growth": "0.05113 ± 0.00049"}
{"smiles": "Cc1cc(=O)n(-c2ccccc2)n1C", "note": "[Antipyrine]", "growth": "0.191 ± 0.0076"}
{"smiles": "CCC(C)(C)c1ccc(CC(C)CN2C[C@@H](C)O[C@@H](C)C2)cc1", "note": "(stereo not given in full) [Amorolfine hydrochloride]", "growth": "0.168 ± 0.02"}
{"smiles": "C=C1/C(=C\\C=C2/CCC[C@]3(C)[C@@H]([C@H](C)/C=C/[C@@H](O)C4CC4)CC[C@@H]23)C[C@@H](O)C[C@@H]1O", "note": "[Calcipotriene]", "growth": "0.158 ± 0.078"}
{"smiles": "CC(C)NCC(O)COc1ccc(COCCOC(C)C)cc1", "note": "(stereo not given) [Bisoprolol fumarate]", "growth": "0.184 ± 0.017"}
{"smiles": "NS(=O)(=O)c1cc(C(=O)O)cc(N2CCCC2)c1Oc1ccccc1", "note": "[Piretanide]", "growth": "0.21 ± 0.029"}
{"smiles": "CC(C[N+](C)(C)C)OC(N)=O", "note": "(stereo not given) [Bethanechol chloride]", "growth": "0.2 ± 0.024"}
{"smiles": "COc1cc(NS(=O)(=O)c2ccc(N)cc2)ncn1", "note": "[Sulfamonomethoxine]", "growth": "0.166 ± 0.026"}
{"smiles": "Cc1cc(O)c(C(=O)N[C@@H](C(=O)N[C@@H]2C(=O)N3C(C(=O)O)=C(CSc4nnnn4C)CS[C@H]23)c2ccc(O)cc2)cn1", "note": "[Cefpiramide]", "growth": "0.214 ± 0.007"}
{"smiles": "CCCCC1(COC(=O)CCC(=O)O)C(=O)N(c2ccccc2)N(c2ccccc2)C1=O", "note": "[Suxibuzone]", "growth": "0.1763 ± 0.0008"}
{"smiles": "COc1ccnc(C[S+]([O-])c2nc3cc(OC(F)F)ccc3[nH]2)c1OC", "note": "(stereo not given) [Pantoprazole sodium]", "growth": "0.189 ± 0.0071"}
{"smiles": "CS(=O)(=O)Nc1ccc([N+](=O)[O-])cc1Oc1ccccc1", "note": "[Nimesulide]", "growth": "0.201 ± 0.0065"}
{"tested_on": "E. coli TESEC Mtb DapB", "experiment": "growth (OD600 after 10 h); higher = more growth (less inhibition)", "conditions": "arabinose induction (level): Low; compound 0.1 mM; raw OD600 reference: median of DMSO wells 0.227, cell-free background 0.041", "experimental": "as §1"}
{"smiles": "Cc1ccnc2c1NC(=O)c1cccnc1N2C1CC1", "note": "[Nevirapine]", "growth": "0.243 ± 0.0097"}
{"smiles": "Cc1ccc(S(=O)(=O)NC(=O)NN2CC3CCCC3C2)cc1", "note": "(stereo not given) [Gliclazide]", "growth": "0.28 ± 0.042"}
{"smiles": "CC(C)[C@H](N)C(=O)OCCOCn1cnc2c(=O)nc(N)[nH]c21", "note": "[Valacyclovir hydrochloride]", "growth": "0.186 ± 0.021"}
{"smiles": "CC(=O)OCC(=O)[C@@]1(O)CC[C@H]2[C@@H]3CCC4=CC(=O)CC[C@]4(C)[C@@]3(F)[C@@H](O)C[C@@]21C", "note": "[Fludrocortisone acetate]", "growth": "0.242 ± 0.039"}
{"smiles": "CCOc1cc(CC(=O)N[C@@H](CC(C)C)c2ccccc2N2CCCCC2)ccc1C(=O)O", "note": "[Repaglinide]", "growth": "0.201 ± 0.031"}
{"smiles": "COc1cc2nc(N3CCN(C(=O)C4CCCO4)CC3)nc(N)c2cc1OC", "note": "(stereo not given) [Terazosin hydrochloride]", "growth": "0.219 ± 0.012"}
{"smiles": "CC[C@H]1OC(=O)[C@H](C)[C@@H](O[C@H]2C[C@@](C)(OC)[C@@H](O)[C@H](C)O2)[C@H](C)[C@@H](O[C@@H]2O[C@H](C)C[C@H](N(C)C)[C@H]2O)[C@](C)(O)C[C@@H](C)[C@@H]2N[C@@H](COCCOC)O[C@H]([C@H]2C)[C@]1(C)O", "note": "[Dirithromycin]", "growth": "0.052 ± 0.00061"}
{"smiles": "CC[N+](C)(CC)CCC[n+]1c(-c2ccccc2)c2cc(N)ccc2c2ccc(N)cc21", "note": "[Propidium iodide]", "growth": "0.111 ± 0.021"}
{"smiles": "CCc1nn(CCCN2CCN(c3cccc(Cl)c3)CC2)c(=O)n1CCOc1ccccc1", "note": "[Nefazodone HCl]", "growth": "0.0483 ± 0.00036"}
{"smiles": "Cc1cc(=O)n(-c2ccccc2)n1C", "note": "[Antipyrine]", "growth": "0.204 ± 0.0077"}
{"smiles": "CCC(C)(C)c1ccc(CC(C)CN2C[C@@H](C)O[C@@H](C)C2)cc1", "note": "(stereo not given in full) [Amorolfine hydrochloride]", "growth": "0.197 ± 0.017"}
{"smiles": "C=C1/C(=C\\C=C2/CCC[C@]3(C)[C@@H]([C@H](C)/C=C/[C@@H](O)C4CC4)CC[C@@H]23)C[C@@H](O)C[C@@H]1O", "note": "[Calcipotriene]", "growth": "0.0652 ± 0.0025"}
{"smiles": "CC(C)NCC(O)COc1ccc(COCCOC(C)C)cc1", "note": "(stereo not given) [Bisoprolol fumarate]", "growth": "0.227 ± 0.027"}
{"smiles": "NS(=O)(=O)c1cc(C(=O)O)cc(N2CCCC2)c1Oc1ccccc1", "note": "[Piretanide]", "growth": "0.245 ± 0.025"}
{"smiles": "CC(C[N+](C)(C)C)OC(N)=O", "note": "(stereo not given) [Bethanechol chloride]", "growth": "0.242 ± 0.025"}
{"smiles": "COc1cc(NS(=O)(=O)c2ccc(N)cc2)ncn1", "note": "[Sulfamonomethoxine]", "growth": "0.19 ± 0.014"}
{"smiles": "Cc1cc(O)c(C(=O)N[C@@H](C(=O)N[C@@H]2C(=O)N3C(C(=O)O)=C(CSc4nnnn4C)CS[C@H]23)c2ccc(O)cc2)cn1", "note": "[Cefpiramide]", "growth": "0.239 ± 0.035"}
{"smiles": "CCCCC1(COC(=O)CCC(=O)O)C(=O)N(c2ccccc2)N(c2ccccc2)C1=O", "note": "[Suxibuzone]", "growth": "0.204 ± 0.009"}
{"smiles": "COc1ccnc(C[S+]([O-])c2nc3cc(OC(F)F)ccc3[nH]2)c1OC", "note": "(stereo not given) [Pantoprazole sodium]", "growth": "0.194 ± 0.018"}
{"smiles": "CS(=O)(=O)Nc1ccc([N+](=O)[O-])cc1Oc1ccccc1", "note": "[Nimesulide]", "growth": "0.248 ± 0.091"}
